# Results published in the supplement of paper PMC8728848.
# The sample as a whole holds a higher share of the strongest signals than the screen did.
# B1: Gal 8 (Homo sapiens), O00214 (protein)
# chain: MMLSLNNLQNIIYNPVIPFVGTIPDQLDPGTLIVIRGHVPSDADRFQVDLQNGSSMKPRADVAFHFNPRFKRAGCIVCNTLINEKWGREEITYDTPFKREKSFEIVIMVKDKFQVAVNGKHTLLYGHRIGPEKIDTLGIYGKVNIHSIGFSFSSDLQSTQASSLELTEISRENVPKSGTPQLPSNRGGDISKIAPRTVYTKSKDSTVNHTLTCTKIPPMNYVSKRLPFAARLNTPMGPGRTVVVKGEVNANAKSFNVDLLAGKSKDIALHLNPRLNIKAFVRNSFLQESWGEEERNITSFPFSPGMYFEMIIYCDVREFKVAVNGVHSLEYKHRFKELSSIDTLEINGDIHLLEVRSW
# Experiments:
# Test in all cases: glycan array binding signal (z-score within array); higher = stronger binding
# Details in all cases: glycan notation: IUPAC condensed, linker removed
# [1] = target: Fuc(a1-2)Gal(b1-3)GalNAc(b1-3)Gal(a1-4)Gal(b1-4)Glc
# Outline: (§1)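 The binding signal is a Z-score computed within each array. Data were drawn from 3228 arrays in the Consortium for Functional Glycomics database, restricted to those with a known protein sequence. Scores were averaged over arrays of the same protein sequence at different concentrations or buffers, and over linkers, and negative values can be taken as non-binding.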
# [2] = target: Fuc(a1-2)Gal(b1-4)Glc6S
# Outline: as §1
# [3] = target: Fuc(a1-2)Gal(b1-4)[Fuc(a1-3)]GlcNAc(b1-3)Gal(b1-4)[Fuc(a1-3)]GlcNAc(b1-3)Gal(b1-4)[Fuc(a1-3)]GlcNAc
# Outline: as §1
# [4] = target: Fuc(a1-2)Gal6S(b1-4)Glc
# Outline: as §1
# [5] = target: Fuc(a1-2)[Gal(a1-3)]Gal(b1-3)GlcNAc
# Outline: as §1
# [6] = target: Fuc(a1-2)[Gal(a1-3)]Gal(b1-4)Glc
# Outline: as §1
# [7] = target: Fuc(a1-2)[Gal(a1-3)]Gal(b1-4)GlcNAc
# Outline: as §1
# [8] = target: Fuc(a1-2)[GalNAc(a1-3)]Gal(b1-4)Glc
# Outline: as §1
# [9] = target: Fuc(a1-2)[GalNAc(b1-3)]Gal
# Outline: as §1
# [10] = target: Fuc(a1-3)[Gal(b1-4)]GlcNAc6S
# Outline: as §1
# [11] = target: Gal(a1-3)Gal(b1-4)GlcNAc
# Outline: as §1
# [12] = target: Gal(b1-2)Gal
# Outline: as §1
# [13] = target: Gal(b1-3)GalNAc(b1-4)Gal(b1-4)Glc
# Outline: as §1
# [14] = target: Gal(b1-3)[Fuc(a1-4)]GlcNAc
# Outline: as §1
# [15] = target: Gal(b1-3)[Fuc(a1-4)]GlcNAc(b1-3)Gal(b1-4)GlcNAc
# Outline: as §1
# [16] = target: Gal(b1-4)GlcNAc(b1-3)Gal(b1-4)Glc
# Outline: as §1
# [17] = target: Gal3S(b1-3)[Fuc(a1-4)]GlcNAc
# Outline: as §1
# [18] = target: Gal3S(b1-4)Glc
# Outline: as §1
# [19] = target: Gal4S(b1-4)GlcNAc
# Outline: as §1
# [20] = target: GalNAc(b1-3)Gal(a1-4)Gal(b1-4)GlcNAc
# Outline: as §1
# [21] = target: GlcA(b1-3)Gal
# Outline: as §1
# [22] = target: GlcNAc(b1-3)Gal
# Outline: as §1
# [23] = target: GlcNAc(b1-4)Gal(b1-4)GlcNAc
# Outline: as §1
# [24] = target: GlcNAc(b1-4)GlcNAc
# Outline: as §1
# [25] = target: Neu5Ac(a2-3)Gal(b1-3)GlcNAc(b1-3)Gal(b1-3)GlcNAc
# Outline: as §1
# [26] = target: Neu5Ac(a2-3)Gal(b1-4)GlcNAc(b1-6)[Gal(b1-3)]GalNAc
# Outline: as §1
# [27] = target: Neu5Ac(a2-6)Gal(b1-4)GlcNAc(b1-2)Man(a1-3)[GlcNAc(b1-2)Man(a1-6)]Man(b1-4)GlcNAc(b1-4)GlcNAc
# Outline: as §1
# [28] = target: Neu5Ac(a2-6)Gal(b1-4)GlcNAc(b1-2)Man(a1-6)[GlcNAc(b1-2)Man(a1-3)]Man(b1-4)GlcNAc(b1-4)GlcNAc
# Outline: as §1
# [29] = target: Neu5Ac(a2-6)Gal(b1-4)GlcNAc(b1-3)Gal(b1-4)[Fuc(a1-3)]GlcNAc(b1-3)Gal(b1-4)[Fuc(a1-3)]GlcNAc
# Outline: as §1
# [30] = target: Neu5Gc(b2-6)Gal(b1-4)GlcNAc
# Outline: as §1
binder,measurement,setting,value
B1,glycan array binding signal (z-score),[1],-0.141
same,glycan array binding signal (z-score),[2],0.286
same,glycan array binding signal (z-score),[3],-0.386
same,glycan array binding signal (z-score),[4],-0.427
same,glycan array binding signal (z-score),[5],3.58
same,glycan array binding signal (z-score),[6],5.02
same,glycan array binding signal (z-score),[7],4.8
same,glycan array binding signal (z-score),[8],4.22
same,glycan array binding signal (z-score),[9],0.118
same,glycan array binding signal (z-score),[10],-0.432
same,glycan array binding signal (z-score),[11],0.236
same,glycan array binding signal (z-score),[12],-0.401
same,glycan array binding signal (z-score),[13],0.32
same,glycan array binding signal (z-score),[14],-0.413
same,glycan array binding signal (z-score),[15],0.294
same,glycan array binding signal (z-score),[16],2.43
same,glycan array binding signal (z-score),[17],-0.42
same,glycan array binding signal (z-score),[18],0.286
same,glycan array binding signal (z-score),[19],-0.395
same,glycan array binding signal (z-score),[20],0.145
same,glycan array binding signal (z-score),[21],-0.451
same,glycan array binding signal (z-score),[22],-0.434
same,glycan array binding signal (z-score),[23],-0.425
same,glycan array binding signal (z-score),[24],-0.449
same,glycan array binding signal (z-score),[25],0.949
same,glycan array binding signal (z-score),[26],0.196
same,glycan array binding signal (z-score),[27],-0.45
same,glycan array binding signal (z-score),[28],-0.442
same,glycan array binding signal (z-score),[29],-0.365
same,glycan array binding signal (z-score),[30],-0.452
